# Screening results (PubChem BioAssay)
# FBA Mtb inh: Mtb fructose-bisphosphate aldolase inhibition | P9WQA3 | purified M. tuberculosis FBA, fluorescence read-out | inhibition, % at 1 µM | 360,000 compounds, 2.3% hits;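 also: 0% = vehicle and 100% = reference inhibitor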
# GDH-TPI counter-1: inhibits GDH-TPI coupling enzymes, artifact for Mtb FBA screen; GDH-TPI coupled enzyme counterscreen, NADH absorbance; inhibition, % at 4.8 µM; 360,000 compounds, 1.2% hits; AID 588335; in the data active = inhibition above about 30%;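 also: 0% = DMSO wells and 100% = wells lacking the enzyme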
# Mtb BioA inh: inhibitors of Mycobacterium tuberculosis BioA enzyme | 360,000 compounds, 0.096% hits | inhibition, % at 9.99 µM | purified M. tuberculosis BioA enzyme, plate reader; in the data active = inhibition above about 40%
# FadD28 FP inh: inhibitors of Mycobacterium tuberculosis FadD28 bisubstrate binding; FadD28 bisubstrate probe binding, fluorescence polarization; inhibition, % at 12.5 µM; 360,000 compounds, 0.22% hits; AID 588549; in the data active = inhibition above about 8.5%, passing the limit was not always enough
# Rv3671c protease: inhibits the M. tuberculosis serine protease Rv3671c; P9WHR9; inhibition, % at 5.96 µM; 320,000 compounds, 0.048% hits; in the data active = inhibition above about 38%;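 also: extracellular domain of Rv3671c used as enzyme; 0% = enzyme with DMSO and 100% = no enzyme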
# Target sequence (P9WHR9 whole entry, looked up, the tested form may be a part): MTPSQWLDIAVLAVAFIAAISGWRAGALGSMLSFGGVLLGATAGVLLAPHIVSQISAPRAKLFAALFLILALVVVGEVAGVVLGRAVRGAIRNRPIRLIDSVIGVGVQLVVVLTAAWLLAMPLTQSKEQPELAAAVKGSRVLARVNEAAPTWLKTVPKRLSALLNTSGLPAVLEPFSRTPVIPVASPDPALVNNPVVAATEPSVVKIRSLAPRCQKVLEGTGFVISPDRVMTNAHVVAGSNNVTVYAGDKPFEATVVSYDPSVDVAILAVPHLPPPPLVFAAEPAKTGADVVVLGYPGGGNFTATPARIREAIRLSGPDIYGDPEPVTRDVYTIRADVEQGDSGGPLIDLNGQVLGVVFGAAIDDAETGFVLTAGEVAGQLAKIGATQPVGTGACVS
# Mtb FBA confirm: Mtb FBA inhibition, confirmed; shares compounds with FBA Mtb inh; purified M. tuberculosis FBA, fluorescence read-out; inhibition, % at 1 µM; 5,600 compounds, 78% hits;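 also: 0% = vehicle wells and 100% = reference inhibitor wells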
# GDH-TPI counter-2: GDH-TPI inhibition counter-screen for FBA inhibitors. shares compounds with FBA Mtb inh. GDH-TPI coupled enzyme counterscreen, fluorescence. inhibition, % at 1 µM. 5,600 compounds, 81% hits; in the data active = inhibition above about 10%
# The depositor's hits bear a star; . = not tested or not shown; + = active, no number. The list is not random: actives were taken first. Their share in the collection is about 3%. Rule as the data show it, unless noted: active = inhibition above about 27%; inactive = the rest.
SMILES,FBA Mtb inh,GDH-TPI counter-1,Mtb BioA inh,FadD28 FP inh,Rv3671c protease,Mtb FBA confirm,GDH-TPI counter-2
COc1cc(C2Nc3ccccc3C(=O)N2c2ccccc2OC)ccc1O (stereo unspecified),13.1,1.0,0.6,-4.0,-2.2,.,.
CNC(=O)C[C@H]1CC[C@H]2[C@@H](COc3ccc(NC(=O)c4ccno4)cc3C(=O)N2C)O1,.,.,0.6,.,.,.,.
CCN(CC)C(=O)COc1c(-c2ccco2)oc2ccccc2c1=O,27.4*,33.3*,-0.8,-1.4,3.9,155.6*,154.7*
COc1cc(OC)cc(-c2c(-c3cccs3)c3cc(-c4cccc5[nH]ccc45)ccc3n2C)c1,47.5*,21.0,-6.9,-2.6,10.3,112.1*,78.5*
CS(=O)(=O)c1ccc2nc(NC(=O)c3ccc(Cl)cc3)sc2c1,5.7,23.9,0.3,-0.7,-0.3,.,.
CN(C)CCCNc1nc(-c2ccccc2)c2c(c1C#N)CC(C)(C)OC2,44.9*,8.6,-3.5,-2.5,3.8,107.4*,84.5*
CC1(C)Oc2ccc3ccc(=O)oc3c2C[C@H]1O,88.2*,15.6,-2.9,-2.9,4.6,148.6*,113.0*
COc1ccc(OC)c2c1C(=O)CC2C (stereo unspecified),48.0*,15.9,-2.0,-0.3,.,14.9,6.8
CO[C@@H]1CN(C)C(=O)c2cc(NC(C)=O)ccc2OC[C@H](C)N(C(=O)c2ccccc2F)C[C@H]1C,.,.,-0.4,.,.,.,.
N#CCc1nc(-c2cc3ccccc3oc2=O)cs1,76.5*,11.6,.,-0.6,-7.9,196.7*,154.9*
O=c1cc(-c2ccncc2)oc2c1ccc1ccccc12,10.9,6.6,-0.5,-2.1,-13.0,.,.
CC1=CC2=NC(=O)CC(C)(C(=O)N(CC(=O)NC3CCCC3)c3cc(C)cc(C)c3)N2C=C1 (stereo unspecified),56.9*,0.0,.,-2.1,3.6,+,+
Nc1nc2nc(-c3ccc(OCc4ccccc4)cc3)cc(C(F)(F)F)n2n1,36.1*,12.8,-3.1,-0.8,0.8,+,+
CCOC(=O)c1cc2c(=O)n3cccc(C)c3nc2n(Cc2ccco2)c1=NC(=O)c1cccnc1,105.6*,20.4,14.1,-2.7,.,30.7*,34.7*
O=C(Oc1ccc2ccc(=O)oc2c1)c1ccccc1,62.7*,14.4,-1.3,-0.8,1.7,50.4*,41.1*
COc1ccc(CCNc2oc(Cc3ccccc3)nc2C#N)cc1OC,-0.7,-16.6,.,-5.3,5.4,.,.
N#Cc1c(N)n(CCOC(=O)c2cccc(Br)c2)c2nc3ccccc3nc12,44.9*,5.6,-1.6,-0.9,-9.4,49.7*,34.4*
Cc1cc(C)cc(Oc2coc3c(CN(C)C)c(O)ccc3c2=O)c1,91.9*,22.2,-0.7,-1.6,-3.2,77.3*,67.5*
NC(=O)c1ccccc1NS(=O)(=O)Cc1ccccc1,61.6*,4.3,1.8,-0.7,-5.4,83.9*,66.3*
O=C(O)c1ccc2nc(CO)[nH]c2c1,-4.3,-13.3,.,-4.3,0.1,.,.
Cc1ccc(C(=O)NCCc2cccs2)cc1,1.4,13.2,1.4,0.0,1.1,.,.
Cc1cccc(C=Nc2ccc3c(c2)oc2ccccc23)c1O,35.6*,9.0,-1.1,-0.3,7.8,151.3*,117.3*
CC=Cc1ccc2n(c1=O)C[C@H]1[C@H](CO)[C@@H](C(=O)NCC(F)(F)F)[C@@H]2N1C(=O)C1CCCCC1 (mixture of isomers),.,.,-0.5,.,.,.,.
Clc1cccc(-c2ccc(-c3nc4ccccn4c3NCc3ccccc3)cc2)c1,40.2*,15.3,-0.2,-3.2,7.3,151.7*,116.7*
CCN(CC)C(=O)Cn1cc(S(=O)(=O)CC(=O)NC2CCCCC2)c2ccccc21,32.9*,-10.1,-1.0,0.6,-5.5,98.9*,83.4*
CC(O)(c1cccnc1)c1nc(-c2ccoc2)cs1 (stereo unspecified),0.2,0.0,0.8,-3.0,.,.,.
CCCC(=O)Nc1ccc2c(c1)C(=O)N(C)[C@@H]1CC[C@H](CC(=O)NCC3CCCCC3)O[C@@H]1CO2,.,.,-0.6,.,.,.,.
CCC(CC)=NNc1ccc(S(N)(=O)=O)cc1[N+](=O)[O-],-10.4,7.4,5.7,-3.2,0.5,.,.
COC(=O)c1ccc(C(=O)Nc2ccc3nc(-c4cccnc4)[nH]c3c2)cc1,-3.4,21.9,.,-0.4,-24.1,.,.
